# System: VDR:RXRa (NR concentration 270 nM, RXRa partner concentration 90 nM)
# Assay: PBM binding z-score (relative to random genomic background probes); higher = stronger binding; sequences stand for … in GC…GCGATTGACAGCGTAGAATGAAGG
# Description: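 Protein-binding microarray (Agilent 4x180K custom design, double-stranded 60-nt probes: 5' GC cap, 34-nt variable region, 24-nt constant primer region; full probe sequence given). Purified or IVT nuclear receptor:RXRα heterodimers (3:1 NR:RXRα, mostly 270:90 nM) or homodimers were incubated for 1 h in PBS with 2% milk and no ligand, then detected with Alexa488 antibodies. Fluorescence from o1-orientation probes (~5 replicates averaged) was converted to z-scores against 500 random hg19 background probes. Variable regions are seed direct-repeat (DR0–DR5) sites, all their single-nucleotide variants and half-site ablations.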
row,Sequence,PBM binding z-score
1,TCGTATAGGTAAAGGTGAAAGTCGAACGATATGA,0.788
2,ACTCGGAGGACAAAGGTCAGAGCTACGCCAGTGA,3.36
3,GCTAGCAGGCCACTTGGGTCACTCAATGACGGGC,0.83
4,CGAACTAGGGCAAGGACAGTGAATCTCCGCACGC,-0.473
5,TAGCCTAGGCCAGATCGGGCCAGTATACGCTATA,-0.802
6,ATCTCTAGGTAAGACTCAGTCCAGTGAAGAACGC,0.327
7,CCTCGGAGGCCAACAGGAGGTCAGAGCTGCCAGA,2.07
8,AGTACGAGGGCAATGAGTTGATAGCACGGGTGGC,5.08
9,CCTACTGGGCCAAAGTTCATTGATTCCAATGCTC,3.24
10,TCTTGTAGATCAGAGGTTAAGAAAGCCGAAGCCT,0.673
11,GATACAGGGTCAAGGCCAGAGGACGCGTATTGAT,4.11
12,TCGAGTAGGTTACCAATGGGGCGTTCAGCTTTCT,-0.111
13,TCTTGTAGATCAACAGGAGGTTAAGGAAGATCGA,0.488
14,TCGTATAGGTAAACAGGTGAAAGTCCGTAAGTTA,0.883
15,TAGCCTAGGTCATGAGGGCCAGTATAGTGTCGGC,3.51
16,CGTCAAAGTTCAACTAAAGTAACGTAAAGCACGC,4.08
17,ATACTAAGGTGATCGTGAGGTCGTTGATACTAAC,3.72
18,CGAACGAGGGCACGAGTTGATAGCAAATGCCGAT,1.97
19,ATCTCTAGGTAAACATAGTTCAGTGAATGCAAAT,1.34
20,TCTTGTAGACCAACAGGAGGTTAAGAAAGATCGA,0.492

row,Sequence,PBM binding z-score
1,TCAGACAGGTGAAGGTAACTAAGGTACGCAGTCG,1.01
2,ATCTCTAAGTAAGACTCAGTTCAGTGAAGAACGC,0.712
3,CAAACTAGGTCACAGCGGTCAAAGTCCGTGCGTA,5.9
4,TAGCCTAGGTCATGCGGGCCGGTATAGTGTCGGC,2.22
5,ATACCAAGGTGATCATGAGGTCGTTGATACTAAC,3.38
6,CGTCCAAGTTCATAGGAGGTCAGTGAAGACAGAT,5.91
7,TCTTGTAGATCCGCAGGTTAAGAAAGCTGGCCAA,0.237
8,TAGTCTAGGTCAGATCGGGCCAGTATACGCTATA,0.995
9,CAAACTAGGTCATGAAAGGTCAAAGTCGAATGAC,6.73
10,TCTTGTAGATCAAGCAGGTTAAGAAGGCCTGAGT,0.55
11,ATATGTAGGTTAAGTGTCATTCAGGTTGGTTCGC,2.28
12,TCTAGCAGTCCAGAGGGTCACTCAAGAGGTACGG,1.69
13,ATACCAAGGTGATCGTGAGGTCATTGATACTAAC,5.31
14,AGATGTAGGTTAAGGGTCATTCAGGTTGGTTCGC,5.59
15,TCTGCGAGGTCAACGATGGTCAGCTAATCTGCTA,5.38
16,CGAACGAGGGCATGAGTTGATAGCCAATGCCGAT,1.09
17,TGAATGAGGTTAAAGATCAAGGAACGTGGCGTCG,2.09
18,AGAATGAGGTTATTAGGATCAGGGAATTGCGGTC,2.7
19,CCTCGGAGGACAGAAGGCCAGAGCTGTCCGCTTT,-0.762
20,CCTGCTAGGTCACTGGTCAGCTAAAGCAGCTCGC,1.39

# Reference: the supplement of paper PMC6555819
